Assay outcomes (PubChem)
SNCA viab count – cell viability loss counter-screen; hit rate 0.12% among 150,000; Potency, µM (top dose mostly 57.1 µM), hits mostly cytotoxic; HEK-293-SNCA-luc viability, GF-AFC fluorescence, 24 h; note: nearly all actives have a fitted effect of over 30% in size
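HEK-293-SNCA-luc cells (1500/well) plated 24 h, then exposed 24 h to a dilution series; GF-AFC added 30 min at 37C, fluorescence 405/540 nm; normalised to medium-only and DMSO wells, Hill fit.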
IP6K1 inh – inhibitors of human IP6K1. Q92551. IP6K1 kinase, ADP-Glo luminescence, 2 h; hits give low values. activity change, % (series mostly up to about 58 µM). hit rate 0.81% among 140,000. AID 1645851; in the data active = activity change below about -25%
Target sequence (Q92551 whole entry, looked up): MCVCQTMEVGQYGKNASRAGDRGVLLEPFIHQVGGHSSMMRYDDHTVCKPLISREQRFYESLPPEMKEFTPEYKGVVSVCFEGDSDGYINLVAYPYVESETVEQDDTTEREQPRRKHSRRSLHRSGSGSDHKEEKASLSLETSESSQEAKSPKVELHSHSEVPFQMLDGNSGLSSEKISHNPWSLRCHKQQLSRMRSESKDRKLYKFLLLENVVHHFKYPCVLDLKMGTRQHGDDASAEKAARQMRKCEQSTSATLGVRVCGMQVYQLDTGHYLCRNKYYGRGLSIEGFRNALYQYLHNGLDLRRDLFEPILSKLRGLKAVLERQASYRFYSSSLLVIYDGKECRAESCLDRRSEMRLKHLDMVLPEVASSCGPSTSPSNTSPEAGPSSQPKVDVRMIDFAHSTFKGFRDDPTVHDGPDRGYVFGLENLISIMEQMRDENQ
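ADP-Glo luminescence measures ADP made by human IP6K1 during a 2 h RT reaction with ATP/IP6 (mix at 1.3 mM/130 uM); top library doses 57.5 and 19.1 uM final.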
HEK293 tox – HEK 293 cell cytotoxicity | HEK 293 viability, ATP luminescence (CellTiter-Glo), 48-72 h | Potency, µM (doses to about 115 µM), hits mostly inhibitors | hit rate 6.6% among 94,000 | AID 1345083; note: nearly all actives have a fitted effect of over 60% in size
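Pintool-delivered compounds were incubated with HEK 293 cells (250 cells/well) at 37 degree Celsius for 48 or 72 hr. ATP-dependent luminescence (CellTiter-Glo) then reported remaining viable cells.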
3T3 cytotox – kills NIH 3T3 cells. hit rate 4.3% among 94,000. NIH 3T3 viability, CellTiter-Glo ATP luminescence, 48-72 h. Potency, µM (highest dose often 96.7 µM), actives largely listed as inhibitors; note: nearly all actives have a fitted effect of over 55% in size
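Mouse fibroblast NIH 3T3 cells, 400 per well, received compound via pintool and were incubated for 48 or 72 hr prior to CellTiter-Glo ATP luminescence measurement.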
SNCA expr inhib – inhibitors of alpha-synuclein (SNCA) gene expression; HEK-293 SNCA-luciferase knock-in, luminescence, 24 h; hit rate 0.17% among 140,000; Potency, µM (top dose mostly 57.2 µM), hits mostly inhibitors; note: nearly all actives have a fitted effect of over 45% in size
Luciferase inh – Photinus pyralis luciferase inhibition | P08659 | purified P. pyralis luciferase, luminescence, biochemical | Potency, µM (titrated, usually from 115 µM), most hits filed as inhibitors | hit rate 2.5% among 76,000 | AID 1347043; note: nearly all actives have a fitted effect of over 65% in size
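Purified P. pyralis luciferase (10nM final) in 50mM Tris acetate pH 7.5, 10mM Mg acetate, 0.01% Tween-20, 0.05% BSA with 10uM D-luciferin and 10uM ATP. Compounds titrated qHTS. Luminescence imaged on CCD.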
Numbers stand for hits; - = inactive; ? = inconclusive; . = not tested or not shown; [ ] = remark or other dose. Shown are actives, neighbours in structure and some others; about 7.3% of the full set was active somewhere. Unless noted, calls come from the whole dose curve; as a rule, active = well fitted curve in the direction sought with a large enough effect; inconclusive = small, poorly fitted or top-dose-only effect, or another doubt; inactive = no such curve, though single readings can be large; an effect the other way counts as inactive or inconclusive.

SMILES	SNCA viab count	IP6K1 inh	HEK293 tox	3T3 cytotox	SNCA expr inhib	Luciferase inh
O=[N+]([O-])c1ccccc1CN1C[C@H](O)C[C@H]1c1nc(Cc2ccc(F)cc2Cl)no1	-	-	112µM	?	-	?
COc1ccc(-c2cc(N3CCCC(NC(=O)c4sccc4C)C3)n[nH]2)cc1 (configuration not stated)	?	-	?	-	-	25µM
C[C@H]1[C@@H]2[C@H]3OC(=O)[C@@H](C)[C@@H]3CC[C@@]2(C)CC[C@@H]1NC(=O)C1CCCCC1	-	-	100µM	?	-	-
Cc1ccc(CSc2nc3ccncc3n2Cc2nc(-c3ccccc3C)oc2C)cc1	-	-	.	.	10µM	.
O=C(Nc1cccc(F)c1)[C@@H]1C[C@@H](c2cccc(C(F)(F)F)c2)N(CC2CCOCC2)C1	-	-	22.4µM	20µM	?	-
O=C(O)CCC(=O)N[C@H]1CCN2C(=O)c3cc(/C=C/c4ccccc4)ccc3NC(=O)[C@H]12	-	-	-	-	-	?
CC(C)(C)CC(=O)N1C[C@@H](CO)[C@@H]2Oc3c(F)cccc3[C@@H]21	.	-	?	-	.	.
CN1CCN(C(=O)c2ccc(-c3ccc(N4CCSCC4)nc3)cc2)CC1	-	-	?	?	-	35µM
COc1cccc(-c2cc3c(=O)n(CCNC(=O)c4cccnc4)ccn3n2)c1	-	-	-	-	-	?
CN1CCCC(CN(CCc2ccccc2)C(=O)c2cc(C#N)cn2C)C1 (configuration not stated)	-	-	-	-	-	-
CCN1c2cc(C(=O)Nc3cccc(C(=O)OC)c3)ccc2C(=O)N2CCCCCC21 (configuration not stated)	-[12.5 µM]	-	?	17.8µM	-	-
CC(=O)c1cc(C(=O)N2CCC(n3nccc3NC(=O)CC(C)C)CC2)cs1	-	-	-	-	-	-
FC(F)(F)c1ccc(-c2cnc([C@@H]3COCCN3Cc3ccccn3)[nH]2)cc1	-	-	56µM	40µM	?	-
O=C(Nc1cc2ccc(O)cc2oc1=O)c1ccc(F)cc1	-	-	.	.	2µM	.
COc1ccccc1CNC(=O)C1CCN(C(=O)c2nnn3c2COC(c2ccc(C)cc2)C3)CC1 (configuration not stated)	-	-	-	-	-	17.8µM
C[S+](=O)([O-])c1ccc(-c2nccc3c(=O)cc(-c4cccnc4)oc23)cc1	-	-	?	25.1µM	-	-
O=C(CN1C(=O)COc2ccc(C(=O)COc3cccc(F)c3)cc21)NCc1ccc2c(c1)OCO2	?	-	-	-	-	-
COc1ccc(C(=O)NC2CCN(c3cc(-c4cccs4)[nH]n3)CC2)cc1OC	-	-	?	?	-	-
CC(C)(C)NC(=O)N1CCCC1c1nc(CCOCC2CCCC2)no1 (configuration not stated)	-	-	-	-	-	-
O=C(NCc1cccc(C(F)(F)F)c1)c1ccc2nnc(-c3ccc(Cl)cc3)n2c1	-	-	45µM	40µM	-	.
Cc1c(Cl)cccc1NC(=O)Nc1cccc(-c2nnc3n2CCCC3)c1	-	-	-	-	-	-
O=C(Cn1cccc1-c1nc(-c2ccc3c(c2)OCO3)no1)Nc1ccc(Cl)cc1F	-	-	-	-	-	-
CC(C)Cn1c(=O)c(C(=O)N2CCN(C(=O)C3CCCC3)CC2)nc2cccnc21	-	-	-	-	-	.
Cc1cc(OC2CN(Cc3ccc(F)cc3)C2)ccc1F	-	-	79µM	?	-	-
Cc1csc(NC(=O)C2(C)COCc3cnc(Nc4ccccc4)nc32)n1 (configuration not stated)	-	-	79µM	?	-	-
SMILES	SNCA viab count	IP6K1 inh	HEK293 tox	3T3 cytotox	SNCA expr inhib	Luciferase inh
COc1ccccc1-c1cc(C(=O)NCc2c(C)cc(C)[nH]c2=O)c2c(c1)N(C)CCO2	?	-	89.1µM	?	?	-
CCN(c1ccccc1)S(=O)(=O)c1ccc(NC(=O)c2nc(S(C)(=O)=O)ncc2Cl)cc1	10µM	-43.2	.	.	?	.
COCC(=O)N1CCC(C(=O)NCc2cc(-c3cccc(F)c3)no2)CC1	-	-	-	-	-	-
CCOC(=O)C1CCCN(C(=O)C2CC(c3ccccc3)CN(C(=O)c3cccc(F)c3)C2)C1 (configuration not stated)	-	-	?	?	-	-
Clc1ccc(CN2CC[C@H](c3nc4cc(Cl)ccc4o3)C2)cc1	-	-	?	?	-	?
COc1ccccc1Nc1ccnc(N2CCC(NC(=O)c3ccc(C)cc3)CC2)n1	-	-	?	39.8µM	-	.
O=C1c2c(nc(COc3ccccc3)n2Cc2ccccc2)NCCN1Cc1ccccc1	-	-	35µM	32µM	-	-
COc1ccccc1CN1CC(CNC(=O)Nc2ccccc2)C2(C1)CN(c1ccccc1)C2 (configuration not stated)	-	-	79µM	?	-	-
COc1ccc(Cn2c(-c3ccc(Cl)cc3)nc(C)c(CCO)c2=O)cc1F	-	-	45µM	?	-	-
COCC1CCCN(C(=O)c2cc(Cn3c(C)nc4ccccc43)[nH]n2)C1 (configuration not stated)	-	-	-	-	-	-
COC1CCN(c2cc(-c3cccnc3)nc3c(C)noc23)CC1	-	-	-	?	-	-
O=C(C[C@H]1NC(=O)c2ccccc2NC1=O)Nc1cccc(C(F)(F)F)c1	-	-	45µM	?	-	-
COc1cccc(Nc2ncc(-c3ccccc3OC)c3c2OCC3)c1	-	-	?	?	-	-
Fc1ccccc1-c1cnc2n[nH]c(-c3ccc4c(c3)OCO4)c2n1	-	-	?	-	?	-
O=C(CN1C(=O)NC(c2ccc(Cl)cc2)C2=C1COC2=O)Nc1ccc2c(c1)CCC2 (configuration not stated)	?	-	22µM	25µM	?	-
COCCOC1CN(C2CCN(S(C)(=O)=O)CC2)C12CCCCC2 (configuration not stated)	-	-	-	-	-	-
COC(=O)CN1CCOC(c2ccc3cc(OC)ccc3c2)C1 (configuration not stated)	-	-	?	?	-	-
